Records with an inconclusive call do not appear. Calls of active or inactive are those of the source. Rule for the calls, unless noted: active = hit-call score of the fitted dose curve at least 0.9, where 1 is the maximum; inactive = score below 0.9.
Columns and labels:
[1] = target: Estrogen receptor (Homo sapiens) (UniProt P03372); assay: OT_ERa_GFPERaERE_0480: Odyssey Thera (OT) 8-hour HeLa Transcription Induction Assay for Estrogen Receptor (AID 2283381)
In short: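 Human cervical HeLa cells were treated for 8 hours, after which ERE-driven GFP induction was measured by fluorescence microscopy; increases over DMSO baseline defined activity.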

[2] = target: Estrogen receptor (Homo sapiens) (UniProt P03372); assay: OT_ERa_GFPERaERE_0120: Odyssey Thera (OT) 2-hour HeLa Transcription Induction Assay for Estrogen Receptor (AID 2283382; active = hit-call score of the fitted dose curve at least 0.9, where 1 is the maximum)
In short: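 Cells (human cervical HeLa) receive compound, incubate 2 hours, then are imaged for fluorescent reporter induction. Images are quantified by high content analysis, and activity is fitted as gain of signal against DMSO.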

[3] = target: Retinoic acid receptor RXR-alpha (Homo sapiens) (UniProt P19793); assay: OT_NURR1_NURR1RXRa_0480: Odyssey Thera (OT) 8-hour HEK293T Protein Complementation Assay for Nurr1/retinoid X receptor (RXR) (AID 2283385; active = hit-call score of the fitted dose curve at least 0.9, where 1 is the maximum)
In short: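 Interaction of bait and prey reconstitutes a functional reporter, whose fluorescence was measured in HEK293T cells dosed with compound for 8 hours. Signal gain relative to DMSO defined the single endpoint.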

[4] = target: Retinoic acid receptor RXR-alpha (Homo sapiens) (UniProt P19793); assay: OT_NURR1_NURR1RXRa_1440: Odyssey Thera (OT) 24-hour HEK293T Protein Complementation Assay for Nurr1/retinoid X receptor (RXR) (AID 2283386; active = hit-call score of the fitted dose curve at least 0.9, where 1 is the maximum)
In short: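 Steps: fragment-tagged Nurr1 and RXRα expressed in HEK293T; compounds added; after 24 h, complemented reporter quantified by fluorescence intensity; signal increase over DMSO fitted as the single endpoint.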

[5] = target: Peroxisome proliferator-activated receptor gamma (Homo sapiens) (UniProt P37231); assay: OT_PPARg_PPARgSRC1_1440: Odyssey Thera (OT) 24-hour Protein-Complementation Assay for Peroxisome Proliferator-activated Receptor Gamma/ SRC-1 Co-activator (AID 2283388; active = hit-call score of the fitted dose curve at least 0.9, where 1 is the maximum)
In short: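 HEK293T transiently transfected with PPARg/SRC-1 split-Venus YFP fusions 48 h before dosing, then treated 24 h at 37C. Fixed cells imaged; nuclear/cytoplasmic 488 nm fluorescence ratio, gain of signal versus DMSO.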

[6] = target: Estrogen receptor beta (Homo sapiens) (UniProt Q92731); assay: OT_ER_ERbERb_1440: Odyssey Thera (OT) 24-hour HEK293T Protein-Complementation Assay for Estrogen Receptor-beta/-beta Homodimer (AID 2283380; active = hit-call score of the fitted dose curve at least 0.9, where 1 is the maximum;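 note: fluorescence gain from ER beta LBD homodimer complementation read by laser scanning cytometry; scored as signal increase over DMSO baseline for both agonists and antagonists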)
In short: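 HEK293T cells stably expressing human ER-beta LBD (aa 310-547) PCA homodimer pair, dosed 24 h; formaldehyde-fixed, Draq5-stained. Readout: increase in nuclear (agonist) or nuclear plus cytoplasmic (antagonist) fluorescence intensity versus DMSO, gain-of-signal fitting.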

[7] = target: Bile acid receptor (Homo sapiens) (UniProt Q96RI1); assay: OT_FXR_FXRSRC1_0480: Odyssey Thera (OT) 8-hour HEK293T Protein-Complementation Assay for Farnesoid X receptor/SRC-1 Co-activator (AID 2283383; active = hit-call score of the fitted dose curve at least 0.9, where 1 is the maximum)
In short: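 PCA, HEK293T, 8 h compound exposure; FXR–SRC-1 binding reconstitutes split reporter; fluorescence intensity; positive-direction fit vs DMSO.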

[8] = target: Bile acid receptor (Homo sapiens) (UniProt Q96RI1); assay: OT_FXR_FXRSRC1_1440: Odyssey Thera (OT) 24-hour HEK293T Protein-Complementation Assay for Farnesoid X receptor/SRC-1 Co-activator (AID 2283384; active = hit-call score of the fitted dose curve at least 0.9, where 1 is the maximum)
In short: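 Measures ligand-driven FXR–SRC-1 co-activator recruitment in HEK293T via fragment complementation, fluorescence intensity at 24 h. DMSO served as negative control and baseline for gain-of-signal fitting.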

[9] = CEETOX_H295R_11DCORT: CeeTox H295R High-throughput Steroidogenesis Assay for 11-Deoxycortisol (11DCORT) (AID 2283432); settings: actives raise or lower the signal;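 for AC50: human adrenal H295R cells prestimulated with 10 µM forskolin for 48 h; 11-deoxycortisol secreted into the medium measured by LC-MS/MS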
In short: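 Steroidogenesis in human H295R cells: 48 h chemical exposure after forskolin priming, 11-deoxycortisol measured by LC-MS/MS.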

[10] = CEETOX_H295R_OHPREG: CeeTox H295R High-throughput Steroidogenesis Assay for OH-Pregnenolone (OHPREG) (AID 2283434); settings: actives raise or lower the signal
In short: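 Readout: HPLC-MS/MS of 17alpha-hydroxypregnenolone in medium after 48 h chemical exposure of H295R cells pretreated with forskolin. Values fitted bidirectionally relative to DMSO; chemicals reducing viability to 20–70% were retested after 10-fold dilution.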

[11] = CEETOX_H295R_OHPROG: CeeTox H295R High-throughput Steroidogenesis Assay for OH-Progesterone (OHPROG) (AID 2283435); settings: actives raise or lower the signal;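 for AC50: human adrenal H295R cells primed 48 h with 10 µM forskolin; 17alpha-hydroxyprogesterone secreted into medium measured by HPLC-MS/MS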
In short: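 Steps: seed H295R cells and adhere overnight; stimulate with 10 uM forskolin for 48 h; replace with chemical-containing medium (0.1% DMSO) for 48 h; extract medium with MTBE; quantify 17alpha-hydroxyprogesterone by reverse-phase C18 HPLC-MS/MS against a 7-point curve.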

[12] = CEETOX_H295R_ANDR: CeeTox H295R High-throughput Steroidogenesis Assay for Androstenedione (ANDR) (AID 2283436); settings: actives raise or lower the signal;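 note: human H295R adrenal cells exposed for 48 h with androstenedione measured in medium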
In short: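 Steroidogenesis in H295R adrenal cells after 48 h dosing; androstenedione quantified by LC-MS/MS, with DMSO as negative control and baseline for bidirectional curve fitting.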

[13] = CEETOX_H295R_CORTIC: CeeTox H295R High-throughput Steroidogenesis Assay for Corticosterone (CORTIC) (AID 2283437); settings: actives raise or lower the signal;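 note: corticosterone secreted into medium quantified by mass spectrometry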
In short: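 Steps: seed H295R, adhere overnight; 10 uM forskolin 48 h; replace with chemical (0.1% DMSO) 48 h; extract medium with MTBE; quantify corticosterone by HPLC-MS/MS; score bidirectionally vs DMSO.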

[14] = CEETOX_H295R_CORTISOL: CeeTox H295R High-throughput Steroidogenesis Assay for Cortisol (AID 2283438); settings: actives raise or lower the signal;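 note: cortisol secreted into medium quantified by LC-MS/MS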
In short: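 Cortisol synthesis by H295R cells is measured 48 h after chemical dosing, following a 48 h stimulation with 10 uM forskolin. Hormone is extracted and quantified by HPLC-MS/MS, and activity is fitted bidirectionally against the DMSO control.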

[15] = CEETOX_H295R_DOC: CeeTox H295R High-throughput Steroidogenesis Assay for DOC (AID 2283439); settings: actives raise or lower the signal
In short: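 Steps: seed H295R, adhere overnight; 10 uM forskolin 48 h; replace with chemical medium (0.1% DMSO) 48 h; collect medium, MTBE extraction, HPLC-MS/MS for DOC. Viability then checked by MTT; cytotoxic chemicals diluted until viability ≥70%.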

[16] = CEETOX_H295R_ESTRADIOL: CeeTox H295R High-throughput Steroidogenesis Assay for Estradiol (AID 2283440); settings: actives raise or lower the signal;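 note: estradiol secreted into medium quantified by LC-MS/MS after dansyl derivatisation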
In short: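 H295R cells pre-stimulated 48 h with 10 uM forskolin, then exposed 48 h to chemical in 0.1% DMSO. Medium estradiol quantified by MTBE extraction, dansyl derivatisation and HPLC-MS/MS; bidirectional fit versus DMSO; MTT viability required >/=70%.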

Measured: AC50

Retinoic acid receptor RXR-alpha (Homo sapiens), sequence (P19793 whole entry, looked up, the tested form may be a part): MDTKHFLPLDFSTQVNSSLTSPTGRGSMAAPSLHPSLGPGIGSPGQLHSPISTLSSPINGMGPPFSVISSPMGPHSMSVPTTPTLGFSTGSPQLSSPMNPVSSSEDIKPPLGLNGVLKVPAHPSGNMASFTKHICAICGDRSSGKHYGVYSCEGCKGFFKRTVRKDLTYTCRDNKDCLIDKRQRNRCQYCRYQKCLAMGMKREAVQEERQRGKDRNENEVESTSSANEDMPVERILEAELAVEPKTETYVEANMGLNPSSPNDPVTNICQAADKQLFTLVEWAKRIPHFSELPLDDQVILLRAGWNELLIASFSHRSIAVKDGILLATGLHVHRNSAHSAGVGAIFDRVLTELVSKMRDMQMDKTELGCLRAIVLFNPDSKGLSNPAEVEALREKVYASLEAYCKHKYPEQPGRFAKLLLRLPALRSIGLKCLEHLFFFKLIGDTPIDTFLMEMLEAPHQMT
Estrogen receptor (Homo sapiens), sequence (P03372 whole entry, looked up): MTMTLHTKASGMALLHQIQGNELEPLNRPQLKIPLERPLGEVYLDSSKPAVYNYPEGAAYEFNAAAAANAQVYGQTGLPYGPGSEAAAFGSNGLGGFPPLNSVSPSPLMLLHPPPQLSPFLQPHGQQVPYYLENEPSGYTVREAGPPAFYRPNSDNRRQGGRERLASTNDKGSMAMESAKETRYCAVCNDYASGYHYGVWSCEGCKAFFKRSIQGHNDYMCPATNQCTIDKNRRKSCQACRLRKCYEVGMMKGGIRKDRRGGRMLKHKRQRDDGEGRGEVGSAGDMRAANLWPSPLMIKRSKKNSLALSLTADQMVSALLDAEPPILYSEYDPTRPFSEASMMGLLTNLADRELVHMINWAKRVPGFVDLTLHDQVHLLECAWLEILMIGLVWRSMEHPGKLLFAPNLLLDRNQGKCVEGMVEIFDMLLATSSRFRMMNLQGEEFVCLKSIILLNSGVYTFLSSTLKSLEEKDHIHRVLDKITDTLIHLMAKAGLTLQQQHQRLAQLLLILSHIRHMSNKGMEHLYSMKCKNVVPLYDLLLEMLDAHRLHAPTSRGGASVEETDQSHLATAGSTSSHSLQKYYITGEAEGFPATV
Peroxisome proliferator-activated receptor gamma (Homo sapiens), sequence (P37231 whole entry, looked up, the tested form may be a part): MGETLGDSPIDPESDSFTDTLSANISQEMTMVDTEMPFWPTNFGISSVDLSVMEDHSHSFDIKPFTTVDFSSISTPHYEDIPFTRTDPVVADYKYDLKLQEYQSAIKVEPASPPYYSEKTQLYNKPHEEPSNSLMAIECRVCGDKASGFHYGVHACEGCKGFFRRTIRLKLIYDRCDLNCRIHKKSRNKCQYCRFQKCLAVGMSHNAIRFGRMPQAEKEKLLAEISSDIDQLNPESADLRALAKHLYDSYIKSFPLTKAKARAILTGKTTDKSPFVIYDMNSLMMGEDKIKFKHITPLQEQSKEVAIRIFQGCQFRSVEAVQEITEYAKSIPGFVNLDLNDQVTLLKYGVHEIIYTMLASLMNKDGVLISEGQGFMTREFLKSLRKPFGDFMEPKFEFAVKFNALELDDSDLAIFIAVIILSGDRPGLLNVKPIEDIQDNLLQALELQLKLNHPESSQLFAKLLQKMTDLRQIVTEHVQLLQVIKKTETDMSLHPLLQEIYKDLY
Bile acid receptor (Homo sapiens), sequence (Q96RI1 whole entry, looked up, the tested form may be a part): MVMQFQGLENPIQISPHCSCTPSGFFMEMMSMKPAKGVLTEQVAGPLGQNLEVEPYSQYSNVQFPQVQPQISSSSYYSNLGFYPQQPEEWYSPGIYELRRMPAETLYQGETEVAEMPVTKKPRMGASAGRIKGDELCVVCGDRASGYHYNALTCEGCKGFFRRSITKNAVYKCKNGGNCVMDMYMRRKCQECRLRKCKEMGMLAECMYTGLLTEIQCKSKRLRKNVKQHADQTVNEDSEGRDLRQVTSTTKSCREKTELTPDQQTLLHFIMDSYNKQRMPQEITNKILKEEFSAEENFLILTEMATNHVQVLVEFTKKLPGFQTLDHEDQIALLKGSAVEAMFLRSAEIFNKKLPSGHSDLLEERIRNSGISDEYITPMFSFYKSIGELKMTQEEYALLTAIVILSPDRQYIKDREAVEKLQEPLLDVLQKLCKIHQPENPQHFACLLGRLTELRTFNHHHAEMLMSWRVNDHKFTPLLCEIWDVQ
Estrogen receptor beta (Homo sapiens), sequence (Q92731 whole entry, looked up, the tested form may be a part): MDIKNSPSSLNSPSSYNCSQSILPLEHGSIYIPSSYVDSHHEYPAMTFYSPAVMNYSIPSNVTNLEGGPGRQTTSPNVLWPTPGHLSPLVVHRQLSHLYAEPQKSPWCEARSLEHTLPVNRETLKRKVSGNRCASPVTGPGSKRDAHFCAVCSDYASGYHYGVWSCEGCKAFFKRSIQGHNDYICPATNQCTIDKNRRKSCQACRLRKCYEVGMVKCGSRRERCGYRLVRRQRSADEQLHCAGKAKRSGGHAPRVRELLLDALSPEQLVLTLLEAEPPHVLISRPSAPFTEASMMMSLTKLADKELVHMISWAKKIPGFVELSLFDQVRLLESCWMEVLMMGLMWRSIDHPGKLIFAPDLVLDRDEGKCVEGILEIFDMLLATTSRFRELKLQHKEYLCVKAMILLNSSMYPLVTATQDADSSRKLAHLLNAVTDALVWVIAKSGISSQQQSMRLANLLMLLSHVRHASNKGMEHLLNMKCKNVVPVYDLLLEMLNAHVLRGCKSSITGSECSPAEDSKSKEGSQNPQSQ

CCCCOC(=O)[C@H](C)O
inactive: [1] | [2] | [3] | [4] | [5]

CCc1cc(Cc2cc(CC)c(N)c(CC)c2)cc(CC)c1N
active: [7] 11.8 µM | [3] 11.5 µM
inactive: [6] | [1] | [2] | [8] | [5]

CC(C)Nc1ccc(NC(C)C)c2c1C(=O)c1ccccc1C2=O
active: [6] 19.1 µM | [8] 18.2 µM
inactive: [2] | [3] | [4] | [5]

Cc1cccc(C)n1
inactive: [9] | [10] | [11] | [12] | [13] | [14] | [15] | [16]

CC(C)(C)c1cc(Cc2cc(C(C)(C)C)c(O)c(C(C)(C)C)c2)cc(C(C)(C)C)c1O
active: [8] 6.6 µM
inactive: [6] | [1] | [2] | [7] | [4] | [5]

O=c1[nH]cccc1O
inactive: [13] | [14] | [16]
active: [9] 8.85 µM | [10] 6.71 µM | [11] 8.78 µM | [15] 5.07 µM

CN1CN(C)CN(C)C1
inactive: [9] | [10] | [11] | [13] | [14] | [15] | [16]

Cc1ccc([N+](=O)[O-])c(C)c1
inactive: [1] | [2] | [8] | [3] | [5]

CC(=O)CCC(C)C
inactive: [1] | [2] | [7] | [3] | [5]

CCCCC(CC)COC(=O)c1ccc(N(C)C)cc1 (stereo unspecified)
active: [7] 32.7 µM | [8] 50 µM | [3] 77.7 µM | [4] 76 µM | [10] 6.35 µM | [11] 6.74 µM | [15] 6.74 µM
not listed: [12]
inactive: all other assays above

N#Cc1ccccc1O
active: [11] 30.1 µM | [15] 77.7 µM
not listed: [3] | [6] | [7] | [12] | [16]
inactive: all other assays above

O=C1c2ccccc2C(=O)c2c(Cl)cccc21
inactive: [9] | [10] | [11] | [12] | [13] | [14] | [15] | [16]
